Reference: the supplement of paper PMC9694430
“And” between values parts separate entries of the source, which are not always exact repeats. Identical values can stand only once. Counter-ions that a name gives are not always drawn.

Experiments:
Assay in all cases: thermal shift delta Tm vs DMSO control; higher = stronger stabilization (binding)
Conditions in all cases: 12.5 µM; protein concentration 2 µM
[1] = system: LOC_OS01G01410-cb001
Summary of the method: (§1)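 The melting temperature shift given here is a triplicate mean, measured against protein that received only DMSO. Melting temperatures came from Boltzmann fits of differential scanning fluorimetry data on E. coli-expressed, purified rice kinase domain constructs. Each 19.5 μl well contained 2 μM kinase, 100 mM potassium phosphate pH 7.5, 150 mM NaCl, 10% glycerol, 5 × SYPRO Orange and compound in DMSO. Plates were scanned from 25°C to 95°C at 0.05°C/s.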

[2] = system: LOC_OS01G02750-cb003
Summary of the method: as §1

[3] = system: LOC_OS01G10900-cb004
Summary of the method: as §1

[4] = system: LOC_OS01G13800-cb001
Summary of the method: as §1

[5] = system: LOC_OS01G14860-cb001
Summary of the method: as §1

[6] = system: LOC_OS01G21960-cb002
Summary of the method: as §1

[7] = system: LOC_OS01G39600-cb002
Summary of the method: as §1

[8] = system: LOC_OS01G48390-cb002
Summary of the method: as §1

[9] = system: LOC_OS01G51400-cb002
Summary of the method: as §1

[10] = system: T1, LOC_OS01G52050-cb004
T1 sequence (whole entry): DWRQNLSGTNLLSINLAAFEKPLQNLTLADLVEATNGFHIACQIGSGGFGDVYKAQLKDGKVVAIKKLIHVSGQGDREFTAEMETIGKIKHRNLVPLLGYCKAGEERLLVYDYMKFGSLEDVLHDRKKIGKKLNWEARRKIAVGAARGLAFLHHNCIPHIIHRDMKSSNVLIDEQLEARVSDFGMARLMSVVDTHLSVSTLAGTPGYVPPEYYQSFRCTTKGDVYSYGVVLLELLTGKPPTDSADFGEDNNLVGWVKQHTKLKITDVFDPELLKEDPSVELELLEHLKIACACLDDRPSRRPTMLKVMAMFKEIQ
Summary of the method: as §1

[11] = system: LOC_OS01G57100-cb003
Summary of the method: as §1

[12] = system: LOC_OS01G60330-cb001
Summary of the method: as §1

[13] = system: LOC_OS01G60700-cb002
Summary of the method: as §1

[14] = system: LOC_OS01G63280-cb003
Summary of the method: as §1

[15] = system: LOC_OS01G67340-cb003
Summary of the method: as §1

[16] = system: LOC_OS01G70970-cb002
Summary of the method: as §1

[17] = system: LOC_OS02G07810-cb001
Summary of the method: as §1

[18] = system: LOC_OS02G08530-cb003
Summary of the method: as §1

[19] = system: LOC_OS02G14120-cb001
Summary of the method: as §1

[20] = system: LOC_OS02G17970-cb001
Summary of the method: as §1

SMILES	thermal shift delta Tm [1]	thermal shift delta Tm [2]	thermal shift delta Tm [3]	thermal shift delta Tm [4]	thermal shift delta Tm [5]	thermal shift delta Tm [6]	thermal shift delta Tm [7]	thermal shift delta Tm [8]	thermal shift delta Tm [9]	thermal shift delta Tm [10]	thermal shift delta Tm [11]	thermal shift delta Tm [12]	thermal shift delta Tm [13]	thermal shift delta Tm [14]	thermal shift delta Tm [15]	thermal shift delta Tm [16]	thermal shift delta Tm [17]	thermal shift delta Tm [18]	thermal shift delta Tm [19]	thermal shift delta Tm [20]
COC(=O)N[C@@H](C)CNc1nccc(-c2cn(C(C)C)nc2-c2cc(Cl)cc(NS(C)(=O)=O)c2F)n1 [Encorafenib (LGX818)]	0.41 °C	0.83 °C	0.1 °C	-0.12 °C	5.56 °C	0.28 °C	0.05 °C	0.2 °C	0.1 °C	0.5 °C	1.3 °C	0.6 °C	1.13 °C	16.6 °C	0.27 °C	0.24 °C	0.09 °C	0.83 °C	1.23 °C	0.55 °C
CS(=O)(=O)c1cccc(CNc2nc(Nc3ccc4c(c3)CCC(=O)N4)ncc2C(F)(F)F)c1	3.58 °C	3.6 °C	1.39 °C	-0.34 °C	3.83 °C	3.04 °C	7.76 °C	3.42 °C	2.2 °C	5.18 °C	1.78 °C	4.37 °C	0.7 °C	1.3 °C	1.2 °C	6.42 °C	1.43 °C	2.07 °C	5.48 °C	0.72 °C
Cc1cnc(-c2cnc(NCCNc3ccc(C#N)cn3)nc2-c2ccc(Cl)cc2Cl)[nH]1	0.25 °C and -0.35 °C	1.32 °C and 0.93 °C	0.52 °C and -0.13 °C	0.39 °C and 0.37 °C	7.39 °C and 7.4 °C	1.7 °C and 1.69 °C	0.07 °C and 1.56 °C	0.47 °C and 0.64 °C	0.25 °C and 0.6 °C	0.73 °C and 0.53 °C	0.99 °C and 1.83 °C	0.47 °C and 0.68 °C	0.39 °C and 1.43 °C	1.2 °C and 1.03 °C	0.03 °C and 0.47 °C	1.08 °C and 1.19 °C	1.11 °C and 0.87 °C	0.72 °C and 0.68 °C	0.07 °C and 0.44 °C	0.65 °C and 2.15 °C
C[C@H]1CNC(=O)c2cnn3ccc(nc23)N[C@H](C)c2cc(F)ccc2O1	-0.06 °C	4.66 °C	3.91 °C	-0.18 °C	0.3 °C	1.05 °C	0.15 °C	1.46 °C	0.22 °C	4.57 °C	0.38 °C	-0.02 °C	-0.09 °C	2 °C	1.17 °C	0.74 °C	-0.67 °C	2.82 °C	10.7 °C	-0.27 °C
O=C(O)c1ccc(Nc2ncc3c(n2)-c2ccc(Cl)cc2C(c2c(F)cccc2F)=NC3)cc1	1.36 °C	-0.24 °C	-0.28 °C	0.41 °C	0.03 °C	-0.02 °C	0.1 °C	0.02 °C	-0.16 °C	0.07 °C	0.51 °C	0.82 °C	0.64 °C	-0.31 °C	-0.46 °C	0.46 °C	0.3 °C	0.39 °C	0.88 °C	0.07 °C
O=C(O)[C@]1(Cc2cccc(Nc3nccs3)n2)CC[C@@H](Oc2cccc(Cl)c2F)CC1	1.81 °C	1.68 °C	3.48 °C	-1.25 °C	5.16 °C	1 °C	2.55 °C	3.01 °C	-0.7 °C	13.5 °C	5.7 °C	1.72 °C	-1.18 °C	0.43 °C	3.34 °C	9.45 °C	0.53 °C	5.62 °C	13.5 °C	0.24 °C
CC#CC(=O)N1CC[C@@H](n2c(=O)n(-c3ccc(Oc4ccccc4)cc3)c3c(N)ncnc32)C1 [ONO-4059 (GS-4059) hydrochloride]	0.39 °C	0.39 °C	0.14 °C	-0.37 °C	0.23 °C	0.04 °C	0.11 °C	-0.2 °C	-0.08 °C	-0.56 °C	0.49 °C	0.71 °C	0.99 °C	-0.08 °C	0.27 °C	0.11 °C	0.05 °C	0.27 °C	0.04 °C	0.51 °C
O=C1NC(=O)C(c2cnc3ccccn23)=C1c1cn2c3c(cc(F)cc13)CN(C(=O)N1CCCCC1)CC2	0.36 °C	0.62 °C	0.19 °C	0.44 °C	4.55 °C	2.13 °C	5.95 °C	0.1 °C	0.37 °C	0.22 °C	1.16 °C	3.68 °C	2.25 °C	0.82 °C	0.19 °C	0.64 °C	1.59 °C	1.8 °C	0.04 °C	2.16 °C
CC1(COc2ccc3c(c2)ncn3-c2ccc3cccc(N4CCC(N)CC4)c3n2)COC1	1.38 °C	7.03 °C	1.43 °C	-0.87 °C	1.96 °C	3.78 °C	2.31 °C	0.25 °C	0.13 °C	11.9 °C	1.84 °C	0.86 °C	0.41 °C	0.93 °C	3.44 °C	7.9 °C	0.2 °C	3.47 °C	11.5 °C	0.58 °C
Cc1[nH]nc2ccc(-c3cncc(OC[C@@H](N)Cc4ccccc4)c3)cc12	0.54 °C	2.26 °C	0.37 °C	0.21 °C	4.96 °C	3.58 °C	-0.73 °C	1.02 °C	0.06 °C	2.3 °C	1.88 °C	0.68 °C	1.01 °C	0.26 °C	1.12 °C	0.36 °C	1.05 °C	2.68 °C	3.18 °C	0.41 °C
CC(=O)c1c(C)c2cnc(Nc3ccc(N4CCNCC4)cn3)nc2n(C2CCCC2)c1=O	0.65 °C	0.74 °C	0.47 °C	-0.38 °C	2.26 °C	0.28 °C	0.65 °C	0.1 °C	0 °C	0.98 °C	-0.7 °C	1.73 °C	0.15 °C	-0.12 °C	1.56 °C	0.58 °C	-0.42 °C	1.29 °C	4.13 °C	0.68 °C
O=c1cc(N2CCOCC2)oc2c1ccc1ccccc12	-0.07 °C	2.24 °C	1.69 °C	0.55 °C	0.74 °C	-0.09 °C	-0.09 °C	0.43 °C	-0.05 °C	0.24 °C	-0.21 °C	-0.04 °C	0.19 °C	0.17 °C	0.3 °C	-0.28 °C	0.45 °C	0.22 °C	1.47 °C	0.01 °C
COc1cc(-c2cc(-c3ccc(N4CCNCC4)cc3)cnc2C)cc(OC)c1OC	1.74 °C	0.65 °C	1.13 °C	-0.6 °C	-0.12 °C	0.67 °C	-1.03 °C	0.11 °C	-0.26 °C	0.04 °C	-0.02 °C	1.13 °C	0.16 °C	-0.05 °C	0.51 °C	0.29 °C	0.05 °C	0.49 °C	1.25 °C	0.44 °C
CC(C)NC(=O)C1CCC(n2c(NC(=O)c3ccc(F)cc3)nc3ccc(CN4CCC(C(C)(C)O)CC4)cc32)CC1 (stereo not given) [Belizatinib (TSR-011)]	0.68 °C	3.65 °C	1.75 °C	-0.36 °C	0.58 °C	1.84 °C	2.02 °C	2.61 °C	0.56 °C	4.45 °C	0.68 °C	1.95 °C	0.11 °C	0.25 °C	2.85 °C	6.79 °C	-0.66 °C	5.19 °C	4.13 °C	-0.03 °C
O=C1NC(=O)C(c2ccccc2[N+](=O)[O-])=C1Nc1ccc(O)c(Cl)c1	0.62 °C	-1.98 °C	0.16 °C	0.72 °C	0.92 °C	1.43 °C	-0.46 °C	0.67 °C	0.04 °C	-0.24 °C	2.1 °C	0.17 °C	1.88 °C	0.02 °C	0.79 °C	0.12 °C	1.72 °C	1.16 °C	-1.08 °C	1.06 °C
CC(C)c1c2cc(-c3ccnc(NC4CCC(NC5CCOCC5)CC4)n3)ccc2nn1C (stereo not given)	1.15 °C	4.38 °C	1.83 °C	-0.3 °C	7.15 °C	2.64 °C	1.1 °C	2.74 °C	0.39 °C	2.13 °C	0.61 °C	0.07 °C	0.86 °C	0.36 °C	0.46 °C	0.29 °C	0.41 °C	1.38 °C	4.79 °C	0.57 °C
CC(C)CC(=O)Nc1n[nH]c2c1CN(C(=O)C1CCN(C)CC1)C2(C)C	0.12 °C	1.36 °C	0.4 °C	0.44 °C	6.4 °C	1.05 °C	-0.1 °C	0.75 °C	0.45 °C	0.59 °C	1.01 °C	1.35 °C	0.94 °C	0.65 °C	0.25 °C	0.19 °C	1.09 °C	0.95 °C	0.04 °C	1.36 °C
Cc1c[nH]c2nc(Nc3ccc(N4CCN(C)CC4)c(F)c3)nc(-c3cccc(CC#N)c3)c12	6.3 °C	6.99 °C	3.64 °C	0.12 °C	5.41 °C	4.45 °C	9.35 °C	5.5 °C	1.14 °C	13.5 °C	5.04 °C	11.8 °C	1.98 °C	3.25 °C	11.9 °C	8.75 °C	1.04 °C	6.49 °C	15.2 °C	1.24 °C
CCCCCCCCCCCCCCCCOP(=O)([O-])OCC[N+](C)(C)C [Miltefosine]	-6.86 °C	-17.5 °C	-2.68 °C	-7.38 °C	-3.1 °C	-5.94 °C	-5.77 °C	-3.18 °C	-3.78 °C	-6.22 °C	-11.3 °C	-3.63 °C	-6.31 °C	-4.06 °C	-4.33 °C	-8.33 °C	-3.73 °C	-3.69 °C	-6.59 °C	-5.83 °C
CCn1c(=O)c(-c2cc[nH]n2)cc2c(C)nc(N)nc21	0.43 °C	1.06 °C	0.44 °C	0.27 °C	0.44 °C	0.65 °C	0.24 °C	0.13 °C	-0.16 °C	0.21 °C	-0.09 °C	0.91 °C	0.72 °C	0.14 °C	0.34 °C	0.36 °C	0 °C	0.79 °C	0.62 °C	0.52 °C
c1cncc(CN2CCC(n3ncc4c(N5CCOCC5)nc(-c5ccc6[nH]ccc6c5)nc43)CC2)c1	0.33 °C	-0.32 °C	0.65 °C	0.33 °C	0.21 °C	0.55 °C	0.03 °C	0.18 °C	0.45 °C	-0.01 °C	2.55 °C	0.61 °C	0.71 °C	0.09 °C	-0.04 °C	0.4 °C	0.62 °C	0.57 °C	0.15 °C	0.27 °C
